Twelve compounds from PubChem BioAssay (Tox21) can be followed below.

Values joined by “and” are separate entries in the source; they are usually repeats but may differ in a detail not shown here. Equal entries are not always repeated. Inconclusive results are not listed. Active and inactive are the calls of the source. Unless noted, the call rests on the fitted dose curve; in most records, active means well fitted curve in the direction sought with a large enough effect in the repeat runs; inconclusive means weak or mixed curves; inactive means no such curve, though single readings can be large; an effect the other way counts as inactive or inconclusive.

A short description of test [1]: qHTS assay to identify small molecule antagonists of the thyroid receptor (TR) signaling pathway (AID 743065). Further: nearly all actives have a fitted effect of over 55% in size. Further: potency means the concentration at half of the fitted maximal effect. Put shortly:
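GH3.TRE-Luc rat pituitary cells carrying two TR response elements driving luciferase were plated for 4 h, given compound plus 1 nM T3 (final), and incubated 23.5 h at 37 C. ONE-Glo luminescence measured reporter inhibition; CellTiter-Fluor fluorescence tracked cytotoxicity.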

For test [2], the system named is thyroid hormone receptor (rat, GH3 cells). In words: qHTS assay to identify small molecule agonists of the thyroid receptor (TR) signaling pathway (AID 743066; calls by dose curve).
The target of test [3] is Estrogen receptor (Homo sapiens) (UniProt P03372). Briefly: qHTS assay to identify small molecule antagonists of the estrogen receptor alpha (ER-alpha) signaling pathway (AID 743069; active means well fitted curve in the direction sought with a large enough effect in the signal ratio in the repeat runs, not every such curve was filed as active; the % refers to the signal ratio). In a few lines: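 A 17beta-estradiol challenge was applied right after compound transfer to ER-alpha-UAS-bla HEK293 cells previously kept in charcoal-stripped serum. Plates stood 18 hr at 37C and 5% CO2; fluorescence was read following 2 hr FRET substrate loading at room temperature.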
Chain of Estrogen receptor (Homo sapiens) (P03372 whole entry, looked up): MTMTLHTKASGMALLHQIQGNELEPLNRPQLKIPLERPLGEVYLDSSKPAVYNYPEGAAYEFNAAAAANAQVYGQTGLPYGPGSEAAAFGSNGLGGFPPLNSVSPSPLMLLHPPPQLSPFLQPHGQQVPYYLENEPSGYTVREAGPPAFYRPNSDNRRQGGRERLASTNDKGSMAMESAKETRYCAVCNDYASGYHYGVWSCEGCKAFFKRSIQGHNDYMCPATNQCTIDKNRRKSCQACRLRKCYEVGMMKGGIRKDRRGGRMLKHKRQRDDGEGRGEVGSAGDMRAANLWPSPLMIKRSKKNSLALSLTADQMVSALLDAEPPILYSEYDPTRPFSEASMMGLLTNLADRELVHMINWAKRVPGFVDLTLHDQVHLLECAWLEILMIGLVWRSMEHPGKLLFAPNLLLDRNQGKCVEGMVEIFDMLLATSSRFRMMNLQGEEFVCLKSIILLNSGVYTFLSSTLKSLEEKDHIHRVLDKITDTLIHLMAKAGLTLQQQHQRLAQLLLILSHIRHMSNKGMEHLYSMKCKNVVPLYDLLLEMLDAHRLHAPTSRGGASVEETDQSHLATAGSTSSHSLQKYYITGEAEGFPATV

Test [4] can be described thus: qHTS assay to identify small molecule antagonists of the estrogen receptor alpha (ER-alpha) signaling pathway - cell viability counter screen (AID 743074; calls by dose curve;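 further: HEK293 cells carrying ER-alpha-UAS-bla reporter stimulated with 17beta-estradiol; nearly all actives have a fitted effect of over 45% in size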; further: potency means the concentration at half of the fitted maximal effect). (In general: In qHTS, concentration-response curves come from the screen itself.)
Test [5] addresses Estrogen receptor (Homo sapiens) (UniProt P03372). Briefly: qHTS assay to identify small molecule agonists of the estrogen receptor alpha (ER-alpha) signaling pathway (AID 743075; calls by dose curve;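 further: HEK293 GripTite cells with ER-alpha and UAS-driven beta-lactamase reporter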).
Test [6] shares this target. Briefly: qHTS assay to identify small molecule agonists of the estrogen receptor alpha (ER-alpha) signaling pathway using the BG1 cell line (AID 743079). Further: nearly all actives have a fitted effect of over 20% in size. Further: potency means the concentration at half of the fitted maximal effect.
The target of the next test is Aromatase (Homo sapiens) (UniProt P11511). Briefly: qHTS assay to identify aromatase inhibitors (AID 743083). Further: series mostly up to about 70 µM; nearly all actives have a fitted effect of over 55% in size.
Chain of Aromatase (Homo sapiens) (P11511 whole entry, looked up): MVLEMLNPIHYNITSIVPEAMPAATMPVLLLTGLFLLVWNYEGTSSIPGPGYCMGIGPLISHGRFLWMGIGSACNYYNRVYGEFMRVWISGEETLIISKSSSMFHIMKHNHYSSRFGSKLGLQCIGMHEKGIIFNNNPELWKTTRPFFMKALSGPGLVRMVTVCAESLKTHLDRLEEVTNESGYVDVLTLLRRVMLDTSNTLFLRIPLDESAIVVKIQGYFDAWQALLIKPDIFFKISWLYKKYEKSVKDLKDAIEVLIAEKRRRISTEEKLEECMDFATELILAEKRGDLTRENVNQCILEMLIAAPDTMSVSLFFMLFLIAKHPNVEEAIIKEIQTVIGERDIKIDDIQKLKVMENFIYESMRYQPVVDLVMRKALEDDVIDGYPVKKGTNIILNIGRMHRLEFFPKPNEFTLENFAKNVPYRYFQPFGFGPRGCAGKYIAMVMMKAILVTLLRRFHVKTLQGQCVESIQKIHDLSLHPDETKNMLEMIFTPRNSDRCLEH
A short description of test [7]: qHTS assay to identify aromatase inhibitors - cell viability counter screen (AID 743084).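 Further: cells stimulated with testosterone during compound exposure; nearly all actives have a fitted effect of over 55% in size.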
The target in test [8] is Aryl hydrocarbon receptor (Homo sapiens) (UniProt P35869). Briefly: qHTS assay to identify small molecule that activate the aryl hydrocarbon receptor (AhR) signaling pathway (AID 743085).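 Further: HG2L7.5c1 human HepG2 liver cells with stably integrated DRE-driven firefly reporter; series mostly up to about 70 µM; nearly all actives have a fitted effect of over 15% in size.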 Put shortly:
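Cell line HG2L7.5c1 (human hepatoma, 20× DRE-luc). Plated, 5 h 37C, compound/DMSO added, 24 h 37C. CellTiter-Fluor 30 min 37C → fluorescence; then ONE-Glo 30 min RT → luminescence.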

The nature of test [9]: qHTS assay to identify small molecule that activate the aryl hydrocarbon receptor (AhR) signaling pathway - cell viability counter screen (AID 743086).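 Further: HepG2 liver cells carrying the AhR DRE luciferase reporter; series mostly up to about 70 µM; nearly all actives have a fitted effect of over 45% in size.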 In a few lines: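 HepG2-AhR-luc (HG2L7.5c1) cells, 4000/well, were preincubated 5 h at 37C, exposed to compound in qHTS format for 24 hr at 37C, then given CellTiter-Fluor for 30 min; viability was read as fluorescence in the reporter wells.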

For test [10], the target named is Peroxisome proliferator-activated receptor gamma (Homo sapiens) (UniProt P37231). In words: qHTS assay to identify small molecule agonists of the peroxisome proliferator-activated receptor gamma (PPARg) signaling pathway (AID 743094; active means well fitted activation curve with a large enough effect in the signal ratio in the repeat runs, not every such curve was filed as active; the % refers to the signal ratio; further: potency means the concentration at half of the fitted maximal effect). In a few lines: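 Reporter activation was scored by fluorescence of cleaved LiveBLAzer B/G substrate (1 h, room temperature) in PPARg-bla HEK293H cells previously treated 17 h at 37C with DMSO-dissolved compounds.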
Chain of Peroxisome proliferator-activated receptor gamma (Homo sapiens) (P37231 whole entry, looked up): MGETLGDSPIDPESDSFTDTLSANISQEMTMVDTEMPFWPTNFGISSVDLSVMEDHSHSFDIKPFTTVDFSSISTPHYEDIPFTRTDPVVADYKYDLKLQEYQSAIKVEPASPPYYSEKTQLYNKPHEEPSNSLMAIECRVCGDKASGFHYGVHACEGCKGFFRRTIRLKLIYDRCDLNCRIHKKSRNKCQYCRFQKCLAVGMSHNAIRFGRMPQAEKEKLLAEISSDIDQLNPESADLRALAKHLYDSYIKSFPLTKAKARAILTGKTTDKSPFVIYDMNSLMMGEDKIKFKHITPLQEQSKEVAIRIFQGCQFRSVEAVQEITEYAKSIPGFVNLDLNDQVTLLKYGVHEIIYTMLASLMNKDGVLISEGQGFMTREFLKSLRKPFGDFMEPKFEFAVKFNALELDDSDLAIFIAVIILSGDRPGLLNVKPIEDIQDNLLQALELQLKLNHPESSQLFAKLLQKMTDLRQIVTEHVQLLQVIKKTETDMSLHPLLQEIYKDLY

Test [11] has the same target. Briefly: qHTS assay to identify small molecule antagonists of the peroxisome proliferator-activated receptor gamma (PPARg) signaling pathway (AID 743191; calls by dose curve; further: series mostly up to about 63 µM; nearly all actives have a fitted effect of over 30% in size). Put shortly: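 GeneBLAzer PPARg UAS-bla HEK293H cells carrying a UAS-driven beta-lactamase reporter were plated at 3000 cells/well, preincubated 5 h at 37C, then given compound for 17 h at 37C; LiveBLAzer B/G FRET substrate was read after 1 h at room temperature.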

Test [12] can be described thus: qHTS assay for small molecule agonists of the antioxidant response element (ARE) signaling pathway (AID 743202; active means well fitted activation curve with a large enough effect in the signal ratio in the repeat runs, not every such curve was filed as active; the % refers to the signal ratio; further: potency means the concentration at half of the fitted maximal effect). In a few lines:
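Following a 16 h, 37 C exposure of reporter HepG2 cells (ARE-driven beta-lactamase, 2,000 cells/well) to compounds, FRET substrate was applied for 2 h at room temperature and fluorescence intensity recorded.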

A short description of test [13]: qHTS assay for small molecule agonists of the antioxidant response element (ARE) signaling pathway - cell viability counter screen (AID 743203; calls by dose curve; further: nearly all actives have a fitted effect of over 55% in size). Put shortly:
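Viability counter screen: stably transfected ARE-bla HepG2 line, 16 hrs compound exposure at 37C/5% CO2, ATP-based CellTiter-Glo luminescence measured in the reporter wells.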

Test [14] in a line: qHTS assay for small molecule activators of the heat shock response signaling pathway - cell viability counter screen (AID 743209). Further: nearly all actives have a fitted effect of over 50% in size. In a few lines: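 Viability of HSE-bla HeLa cells is measured with CellTiter-Glo in the wells already used for the reporter read. Compound exposure lasts 5 h at 37 C, and luminescence is read after 30 min at room temperature.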
Test [15] is described as follows: qHTS assay for small molecule activators of the heat shock response signaling pathway (AID 743210; active means well fitted activation curve with a large enough effect in the signal ratio in the repeat runs, with a control signal flat, not every such curve was filed as active; the % refers to the signal ratio; further: series mostly up to about 63 µM). In a few lines: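 Heat shock element–beta-lactamase HeLa reporter cells; qHTS with compounds for 5 h at 37 C; detection by FRET substrate fluorescence after 2.5 h at RT.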
Test [16] is described as follows: qHTS assay to identify small molecule agonists of the peroxisome proliferator-activated receptor delta (PPARd) signaling pathway - cell viability counter screen (AID 743211). Further: nearly all actives have a fitted effect of over 55% in size. Further: potency means the concentration at half of the fitted maximal effect. In a few lines:
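HEK293H PPARd-bla, 3000 cells/well; 5 h preincubation 37C/5% CO2; cpd in DMSO, 17 h 37C; B/G FRET substrate 2 h RT; CellTiter-Glo 30 min RT, luminescence.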

A short description of test [17]: qHTS assay to identify small molecule antagonists of the estrogen receptor alpha (ER-alpha) signaling pathway using the BG1 cell line (AID 743080; calls by dose curve;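 further: BG1 cells stimulated with 17beta-estradiol alongside compound; series mostly up to about 70 µM; nearly all actives have a fitted effect of over 25% in size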). Put shortly: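 Luciferase inhibition measured with ONE-Glo after 30 min at RT in BG1Luc4E2 cells given test compounds and 17beta-estradiol for 21.5 h at 37 C; CellTiter-Fluor viability read in the same wells beforehand.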

A short description of test [18]: qHTS assay to identify small molecule antagonists of the estrogen receptor alpha (ER-alpha) signaling pathway using the BG1 cell line - cell viability counter screen (AID 743081).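 Further: compound given together with 17beta-estradiol as the ER stimulus; series mostly up to about 70 µM; nearly all actives have a fitted effect of over 45% in size.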
A short description of test [19]: qHTS assay to identify small molecule antagonists of the peroxisome proliferator-activated receptor gamma (PPARg) signaling pathway - cell viability counter screen (AID 743194). Further: nearly all actives have a fitted effect of over 55% in size. Further: potency means the concentration at half of the fitted maximal effect. Put shortly: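 PPARg-UAS-bla HEK293H cells were plated, rested 5 h at 37 C, then treated with compounds plus rosiglitazone (50 nM final) for 17 h at 37 C; viability was then read by CellTiter-Glo luminescence after 30 min at room temperature.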

Chain of Aryl hydrocarbon receptor (Homo sapiens) (P35869 whole entry, looked up): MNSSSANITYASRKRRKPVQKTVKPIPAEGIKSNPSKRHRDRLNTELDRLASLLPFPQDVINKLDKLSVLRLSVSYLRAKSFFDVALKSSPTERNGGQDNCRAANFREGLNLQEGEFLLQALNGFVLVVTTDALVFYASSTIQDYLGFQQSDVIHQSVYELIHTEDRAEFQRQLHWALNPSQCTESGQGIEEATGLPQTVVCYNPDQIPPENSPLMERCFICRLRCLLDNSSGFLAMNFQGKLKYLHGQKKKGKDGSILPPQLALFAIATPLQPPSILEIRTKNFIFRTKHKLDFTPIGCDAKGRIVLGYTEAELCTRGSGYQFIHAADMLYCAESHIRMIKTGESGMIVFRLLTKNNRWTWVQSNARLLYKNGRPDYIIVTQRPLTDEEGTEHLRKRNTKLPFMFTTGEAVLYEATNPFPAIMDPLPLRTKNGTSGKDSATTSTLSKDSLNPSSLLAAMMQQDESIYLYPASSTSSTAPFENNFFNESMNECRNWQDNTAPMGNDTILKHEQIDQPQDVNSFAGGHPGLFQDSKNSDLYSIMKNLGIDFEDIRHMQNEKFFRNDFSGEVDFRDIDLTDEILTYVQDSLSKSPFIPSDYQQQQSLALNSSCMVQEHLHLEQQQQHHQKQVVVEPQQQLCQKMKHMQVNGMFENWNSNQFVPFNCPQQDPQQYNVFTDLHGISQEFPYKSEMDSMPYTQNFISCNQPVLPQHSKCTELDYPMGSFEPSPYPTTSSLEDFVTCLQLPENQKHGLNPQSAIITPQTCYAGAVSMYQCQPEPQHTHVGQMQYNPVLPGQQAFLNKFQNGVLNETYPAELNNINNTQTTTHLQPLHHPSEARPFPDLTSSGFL

Consider `CC(C(O)c1ccc(O)cc1)N1CCC(Cc2ccccc2)CC1` (stereo not drawn), for which the Potency in test [1] is 23.7 µM (active). Moreover, the Potency result (in test [2]; in test [3]; in test [4]; in test [5]; in test [6]; with Aromatase (Homo sapiens)) was “inactive” each time. The Potency result in test [7], in test [8], in test [9], in test [10], in test [11] and in test [12] was “inactive” in each case. Besides, the Potency result in [13], in test [14], in test [15] and in test [16] was “inactive” in each case.

On to `BrC1CCC(Br)C(Br)CCC(Br)C(Br)CCC1Br` (stereo not drawn), for which the Potency is 4.84 µM (active) and 13 µM (active) in test [1]; 48.8 µM (active) in [4]; 16.5 µM (active) in test [19]; 26.1 µM (active) in test [16]. Moreover, the Potency result in test [2], in test [3], in test [5], in test [17], in [18] and in [8] was “inactive” each time. The Potency result in test [9], in test [10] and in [14] was “inactive” each time.

Turning to `O=C1NCC2(CCN(CCc3ccccc3)CC2)O1`, the Potency result in test [1], in test [2], in [3], in test [4], in test [5] and in test [17] was “inactive” in each case. The Potency result (in [18]; in the test with Aromatase (Homo sapiens); in [7]; in test [8]; in [9]; in test [10]) was “inactive” in each case. Also, the Potency entry in test [11], in test [12], in test [13], in test [15] and in test [16] was “inactive” in each case. Also, the Potency in test [6] was 29.8 µM (active).

As for `NCCCCCC(=O)O`, the Potency entry in test [1], in test [2], in test [4], in test [5], in test [6] and in test [17] was “inactive” in each case. The Potency entry (in test [18]; with Aromatase (Homo sapiens); in [7]; in test [8]; in test [9]; in [10]) was “inactive” in each case. For the same compound, the Potency result in [11], in [19], in test [12], in [13], in [14] and in test [15] was “inactive” each time. The Potency result in [16] is “inactive”.

With `CC(=O)CC(=O)Nc1ccc2[nH]c(=O)[nH]c2c1`, the Potency entry in test [1], in [2], in [3], in test [4], in test [5] and in [6] was “inactive” throughout. The Potency entry (in [17]; in test [18]; in the test with Aromatase (Homo sapiens); in test [7]; in [8]; in [9]) was “inactive” each time. Further, the Potency result in test [10], in [11], in test [19], in [12], in [14] and in [15] was “inactive” throughout. Also, the Potency entry in test [16] is “inactive”.

In the case of `Cc1cccc(O)c1C`, the Potency result in [1], in test [2], in [3], in test [4], in [5] and in test [6] was “inactive” in each case. Further, the Potency result (in [17]; in [18]; with Aromatase (Homo sapiens); in test [7]; in test [8]; in test [9]) was “inactive” in each case. Moreover, the Potency entry in [10], in test [11], in test [12], in test [13], in [14] and in test [15] was “inactive” each time. Besides, the Potency result in test [16] is “inactive”.

With `CCOc1ccc2c(c1)C(C)=CC(C)(C)N2`, the Potency was 33.5 µM (active) in test [1], 21.3 µM (active) in test [10] and 61.1 µM (active) in test [12]. Also, the Potency result in test [2], in [3], in test [4], in [5], in test [6] and in test [17] was “inactive” each time. For the same compound, the Potency result (in test [18]; with Aromatase (Homo sapiens); in test [7]; in [8]; in test [9]; in test [11]) was “inactive” throughout. The Potency result in [19], in [13] and in test [16] was “inactive” throughout.

Regarding `CC(=O)OCCOCCOCCOC(C)=O`, the Potency result in [1], in test [2], in [3], in [4], in [5] and in test [6] was “inactive” each time. Further, the Potency result (in test [17]; in [18]; in the test with Aromatase (Homo sapiens); in [7]; in [8]; in [9]) was “inactive” throughout. Also, the Potency result in [10], in [11], in test [19], in test [12], in test [15] and in test [16] was “inactive” throughout.

Consider `O=C(O)CP(=O)(O)O`, for which the Potency entry in [1], in test [2], in test [4], in test [5], in test [6] and in test [17] was “inactive” throughout. Also, the Potency entry (in test [18]; with Aromatase (Homo sapiens); in test [7]; in [8]; in test [9]; in test [10]) was “inactive” in each case. The Potency result in test [11], in test [12], in [13], in test [14], in test [15] and in [16] was “inactive” each time.

Turning to `CCC(C)(Oc1ccc(C2(c3ccc(OC(C)(CC)C(=O)O)cc3)CCCCC2)cc1)C(=O)O` (stereo not drawn), the Potency result in test [1], in test [2], in test [3], in test [4], in [5] and in [6] was “inactive” in each case. Further, the Potency entry (in test [17]; in test [18]; with Aromatase (Homo sapiens); in test [7]; in test [8]; in test [9]) was “inactive” each time. Further, the Potency entry in test [10], in test [11], in test [12], in test [13], in test [14] and in [15] was “inactive” each time. In test [16], the Potency entry is “inactive”.

In the case of `O=C(Oc1ccccc1)c1ccccc1O`, the Potency result in test [1], in test [2], in test [4], in [5], in test [6] and in test [17] was “inactive” in each case. Besides, the Potency result (in test [18]; with Aromatase (Homo sapiens); in test [7]; in test [8]; in test [9]; in [10]) was “inactive” in each case. The Potency entry in test [11], in [12], in test [13], in [14], in [15] and in test [16] was “inactive” throughout.

For the compound `CCN1CCCC1CNC(=O)c1cc(S(=O)(=O)CC)c(N)cc1OC` (stereo not drawn), the Potency result in [1], in [2], in test [3], in test [5], in [6] and in test [17] was “inactive” each time. Also, the Potency result (with Aromatase (Homo sapiens); in [7]; in [8]; in test [9]; in [10]; in test [11]) was “inactive” each time. Besides, the Potency result in [19], in test [12], in test [13], in test [15] and in test [16] was “inactive” in each case.
